Calls of active or inactive are those of the source.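 How the source made its calls: active means compound raising the membrane signal above positive-control mean plus 3 SD in both repeats, and a primary screen hit; inactive means the rest.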

This experiment deals with Short transient receptor potential channel 6 (Mus musculus) (UniProt Q61143). The experiment is described as follows: positive modulators of mouse TRPC6 channel – HEK293 cells, membrane potential dye, duplicate, selectivity assay for TRPC4 potentiator project, confirmation (AID 434952). The following applies: HEK293 TRPC6, membrane potential dye fluorescence, at 10 µM, maximal acetylcholine added after compound.
Chain of Short transient receptor potential channel 6 (Mus musculus) (Q61143 whole entry, looked up): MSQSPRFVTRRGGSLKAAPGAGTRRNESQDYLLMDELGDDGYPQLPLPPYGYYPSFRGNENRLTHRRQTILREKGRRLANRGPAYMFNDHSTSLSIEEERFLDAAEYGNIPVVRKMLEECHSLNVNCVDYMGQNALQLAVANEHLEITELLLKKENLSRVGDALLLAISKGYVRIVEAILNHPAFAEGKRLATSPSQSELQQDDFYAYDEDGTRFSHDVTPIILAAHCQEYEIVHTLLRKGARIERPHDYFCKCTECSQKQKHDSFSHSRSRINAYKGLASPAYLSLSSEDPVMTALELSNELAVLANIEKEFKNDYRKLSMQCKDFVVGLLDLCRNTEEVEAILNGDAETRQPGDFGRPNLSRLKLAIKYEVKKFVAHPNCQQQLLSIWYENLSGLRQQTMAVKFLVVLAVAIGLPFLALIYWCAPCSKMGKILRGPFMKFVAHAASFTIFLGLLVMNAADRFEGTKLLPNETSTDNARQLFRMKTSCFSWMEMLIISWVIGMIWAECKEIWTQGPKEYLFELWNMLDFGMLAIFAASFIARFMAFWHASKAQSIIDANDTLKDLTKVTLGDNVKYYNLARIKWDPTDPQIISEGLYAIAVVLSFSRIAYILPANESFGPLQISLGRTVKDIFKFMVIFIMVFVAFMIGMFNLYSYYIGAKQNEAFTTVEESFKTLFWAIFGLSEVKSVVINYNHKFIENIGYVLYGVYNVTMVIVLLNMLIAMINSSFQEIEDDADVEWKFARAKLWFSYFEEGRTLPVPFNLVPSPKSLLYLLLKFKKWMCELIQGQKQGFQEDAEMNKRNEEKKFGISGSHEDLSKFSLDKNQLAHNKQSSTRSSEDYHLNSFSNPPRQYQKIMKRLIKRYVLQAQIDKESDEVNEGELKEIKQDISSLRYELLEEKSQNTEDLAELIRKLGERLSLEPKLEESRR
Consider `CC(C)c1ccc(OCc2ccc(C(=O)N3CCCC3)o2)cc1`, for which the outcome was inactive.

Regarding `COc1ccc(-n2cc(CNCc3cnc4ccccn34)c(-c3cccc(F)c3)n2)cc1`, the result was inactive.

`COc1ccc(CCN2C(=S)N(C)C(=O)C2CC(=O)Nc2ccc(F)cc2)cc1` (stereo not drawn): the result was inactive.

In the case of `CCOC(=O)C1=NNC(C(=O)c2ccc(Cl)cc2)C1c1ccc(OC)cc1` (stereo not drawn), the outcome was inactive.

Consider `Cc1ccc(C(C)C)c(OCCCCN2CCNCC2)c1`, for which the result was inactive.

As for `CCOC(=O)CSc1nc2ccccc2c(=O)n1C1CCCC1`, the outcome was inactive.

On to `Clc1ccc(Cl)c(OCCCCN2CCNCC2)c1`, for which the result was inactive.

In the case of `COc1ccc(-c2cc(C(=O)N3CC(C)CC(C)C3)c3ccccc3n2)cc1` (stereo not drawn), the result was inactive.

Regarding `Cn1c(N2CCC(C(N)=O)CC2)nc2c1c(=O)n(Cc1ccc(Br)cc1)c(=O)n2C`, the outcome was inactive.

Turning to `OC1(c2ccc(Cl)cc2)CN(c2ccccc2)C2=[N+]1CCS2` (stereo not drawn), the outcome was inactive.

Consider `CCN(CCCNC(=O)CCCOc1cc(=O)n(C)c2ccccc12)Cc1ccccc1`, for which the outcome was inactive.

For `O=C(NN/C(=N/S(=O)(=O)c1ccc(Cl)cc1)c1ccccc1)c1cccc(Cl)c1`, the outcome was inactive.

With `CCn1c2ccc(F)cc2c2nnc(NN)nc21`, the result was inactive.

Consider `CCN(CC)CCOCCOc1ccc(Cl)c2ccccc12`, for which the result was inactive.

On to `O=C(NCCCN1CCCC1=O)c1ccc(CNS(=O)(=O)c2ccc(F)cc2)cc1`, for which the outcome was inactive.

Consider `Cc1noc(C)c1COC(=O)[C@@H](NC(=O)c1ccccc1Cl)C(C)C`, for which the result was inactive.

On to `C/C=C/Cn1c(SCCCc2ccccc2)nc2c1c(=O)[nH]c(=O)n2C`, for which the outcome was inactive.

Regarding `O=[N+]([O-])c1ccc2c(c1)C=C1CCCCC1(N1CCCC1)O2` (stereo not drawn), the result was inactive.

For the origin of these results see PubChem BioAssay.
